Screening data: PubChem, several laboratories
Only some compounds are listed: those with a hit (about 3.4% of all), similar ones and a draw of the others.
hgDAF12 agonist: agonists of H. glycines DAF-12 nuclear receptor; HEK293 GAL4-hgDAF12 UAS-luciferase reporter, agonist luminescence; normalized to butyrate control; activation, % at 6.8 µM; hit rate 1.8% among 370,000;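 active = activation above a cutoff set at the mean of all screened compounds plus 3 SD, cut at about 10% in these data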;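 note: 0% = DMSO wells and 100% = sodium butyrate wells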
ssDAF-12 act: S. stercoralis DAF-12 activation, primary screen; hit rate 1% among 370,000; AID 652126; activation, % at 6.8 µM; HEK293 ssDAF-12/GRIP1 lit1-tk-luc reporter, luminescence; % of 3 µM dafachronic acid response;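 active = activation above the mean over all tested compounds plus 3 SD, cut at about 0.9% in these data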;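 note: 0% = DMSO-only wells and 100% = 3 µM delta7-dafachronic acid wells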
NF-kB expr up: NF-kB expression increase, human neuronal cells; NF-kB reporter expression; stronger effect = higher value; hit rate 1.6% among 190,000; fold change at 12.5 µM; in the data active = fold change above about 3.3
APP 5'UTR act: APP 5'UTR luciferase reporter activation. SH-SY5Y APP 5'UTR luciferase reporter, luminescence; zero percent = DMSO vehicle wells. activation, % at 2 µM. hit rate 1% among 190,000. AID 1276;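 active = activation above a set limit, based on mean plus 3 SD of controls, cut at about 140% in these data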
hcDAF12 agonist: H. contortus DAF-12 activation, primary screen; hit rate 1.4% among 370,000; activation, % at 6.8 µM; HEK293 hcDAF-12 lit1-tk-luc reporter, luminescence; 0% DMSO, 100% Δ7-dafachronic acid; AID 652067;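 active = activation above the mean of all tested compounds plus 3 SD, cut at about 5.5% in these data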;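 note: 100% = response to 3 µM Δ7-dafachronic acid high control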
LXR ag: activates human LXR-beta, counter-screen for hcDAF-12 agonists. shares compounds with hcDAF12 agonist. HEK293 Gal4-LXR tk-luc reporter, luminescence, 24 h; normalized: DMSO 0%, positive control 100%. activation, % at 6.8 µM. 3,400 tested, under 10 active;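 active = mean percent activation of the reporter above a cutoff set as the average over tested compounds plus their standard deviation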
Target sequence (P55055 whole entry, looked up, the tested form may be a part): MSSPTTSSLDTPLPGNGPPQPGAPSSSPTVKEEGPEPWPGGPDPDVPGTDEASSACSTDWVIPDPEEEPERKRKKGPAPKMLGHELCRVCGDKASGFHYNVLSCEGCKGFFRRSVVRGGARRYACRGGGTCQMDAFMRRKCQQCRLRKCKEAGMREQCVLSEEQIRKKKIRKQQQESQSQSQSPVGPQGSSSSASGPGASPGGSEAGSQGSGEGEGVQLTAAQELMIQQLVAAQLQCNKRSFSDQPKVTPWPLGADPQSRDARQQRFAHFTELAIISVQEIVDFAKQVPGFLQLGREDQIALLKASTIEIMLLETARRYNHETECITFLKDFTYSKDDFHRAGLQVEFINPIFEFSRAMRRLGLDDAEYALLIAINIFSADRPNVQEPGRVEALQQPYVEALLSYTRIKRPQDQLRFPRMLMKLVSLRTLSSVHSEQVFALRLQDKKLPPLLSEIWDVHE
hcDAF12 ag: hcDAF-12 agonism, confirmation assay. HEK293 hcDAF-12 lit1-tk-luc reporter, luminescence; % of Δ7-dafachronic acid response. shares compounds with hcDAF12 agonist. AID 743032. activation, % at 6.8 µM. hit rate 61% among 3,400;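 active = mean activation across triplicate tests above the threshold derived from the earlier primary screen, cut at about 5.5% in these data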;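 note: 0% = DMSO only wells and 100% = 3 µM Δ7-dafachronic acid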
An asterisk follows results filed as active; . = not tested or not shown.

SMILES	hgDAF12 agonist	ssDAF-12 act	NF-kB expr up	APP 5'UTR act	hcDAF12 agonist	LXR ag	hcDAF12 ag
Cc1nn(Cc2ccccc2)c(Cl)c1C(=O)NCc1ccc(C)n1C	-1	-2	1.1	8	0	.	.
CCCc1cc2c(=O)c(-c3nc4ccccc4s3)c(COCC(=O)O)oc2cc1O	9	0.9*	1.4	49	6.8*	0	7.7*
Cn1cccc1/C=C1\Cc2ccccc2C1=O	19*	1.7*	7.2*	184*	12*	2	9.4*
Nc1c(C(=O)c2ccccc2)oc2ccc(Br)cc12	13*	1.3*	4*	124	9.9*	1	8.3*
Cn1c(C(=O)Nc2ccc(Cl)cc2)cc2cc(Cl)ccc21	4	0	.	.	8.3*	0	7.9*
Cc1ccc(-c2nnc3n2N=C(c2ccc4ccccc4c2)CS3)cc1	0	-2	.	.	2	.	.
Cc1occc1-c1nc(-c2ccncc2)no1	7	-1	1.2	-7	-1	.	.
CCCC1CCC2(CC1)CCC2OC(=S)NCc1cccc(OC)c1 (centres undefined)	3	0	.	.	-1	.	.
O=C(NCc1ccc(Cl)cc1)c1ccc(CSc2nc3ccncc3[nH]2)cc1	0	-1	.	.	-2	.	.
O=c1[nH]c2ccccc2nc1/C=C(\O)c1cccs1	10*	0	1.5	96	7.8*	1	13*
O=C(Nc1ccc(S(=O)(=O)Nc2nccs2)cc1)c1ccncc1	3	-1	.	.	-2	.	.
O=C1C(c2ccnc3ccccc23)=C(O)c2ccccc21	16*	3.3*	3	183*	26*	2	20*
O=c1[nH]c2ccccc2c2nc3ccccn3c12	12*	1.7*	1.1	17	8.1*	0	9.5*
Cc1ccc(CSc2nc3ccncc3[nH]2)cc1	18*	1.4*	5.2*	148*	11*	2	10*
c1ccc2sc(SCSc3nc4ccccc4s3)nc2c1	5	-1	.	.	-1	.	.
CN1CCN(C(c2ccc(Cl)cc2)c2cc(Cl)c3cccnc3c2O)CC1 (centres undefined)	-5	0	.	.	2	.	.
CCn1c2ccccc2c2nnc(SCCN3CCCCC3)nc21	0	-1	.	.	2	.	.
O=S(=O)(c1ccc(Cl)cc1)N1CCN(CCc2ccccc2)CC1	0	-1	.	.	-1	.	.
O=C(CN1CCN(Cc2ccccc2)CC1)N/N=C\c1c2ccccc2cc2ccccc12	5	-1	.	.	-1	.	.
Cn1c(O)c(N=Nc2nc(-c3ccccc3)cs2)c2ccccc21	2	0	0.57	37	12*	0	7.4*
CCOc1ccc2nc(SCC(=O)Nc3ccc4c(c3)OCCO4)[nH]c2c1	3	-1	0.96	18	7.3*	0	1
CN(C)C(=O)c1ccc(N=Nc2c(O)c3ccccc3[nH]c2=O)cc1	5	0	.	.	4	.	.
O=C(/C=C/c1cccs1)Nc1nc(-c2ccccc2)cs1	5	0	1.3	29	-2	.	.
Cc1cc(C)cc(C(=O)OCCCN(C)C2CN(Cc3cn(Cc4ccccc4F)nn3)S(=O)(=O)C2)c1 (centres undefined)	-1	-2	.	.	-2	.	.
O=C(C1=NN[C@@H]2C(=O)N(c3cccc(F)c3)C(=O)[C@H]12)c1ccc2ccccc2n1	3	1	2.6	19	9.0*	0	3
O=C(Nc1cccc(O)c1)C(=O)Nc1ccccn1	9	0	2.9	155*	8.2*	1	4
COc1ccc(-n2c(SCC(=O)Nc3cccc4ccccc34)nnc2-c2ccco2)cc1	1	-1	.	.	-1	.	.
COc1ccc(NC(=O)COC(=O)c2ccc3ccccc3n2)cc1OC	-4	0	.	.	1	.	.
Nc1nn(-c2cccc(F)n2)cc1-c1ccc(Cl)cc1	18*	1.4*	12*	251*	11*	2	9.8*
O=C(/C=C/Nc1cccc(F)c1)c1ccco1	12*	1.4*	3.9*	102	8.8*	1	8.1*
